Data on 55 compounds can be found in PubChem BioAssay AID602261 (Sanford-Burnham Center for Chemical Genomics, 2012).

Out of some 360,000 compounds screened, about 2,400 (0.67%) were called active.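 Rule for the calls: active = compounds whose normalised, plate-corrected inhibition of enzyme fluorescence in the single-dose primary screen is 50% or more; inactive = the rest.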 The full list was thinned out, with actives kept by preference.

Sequence of Fatty acid synthase (Homo sapiens) (P49327 whole entry, looked up, the tested form may be a part): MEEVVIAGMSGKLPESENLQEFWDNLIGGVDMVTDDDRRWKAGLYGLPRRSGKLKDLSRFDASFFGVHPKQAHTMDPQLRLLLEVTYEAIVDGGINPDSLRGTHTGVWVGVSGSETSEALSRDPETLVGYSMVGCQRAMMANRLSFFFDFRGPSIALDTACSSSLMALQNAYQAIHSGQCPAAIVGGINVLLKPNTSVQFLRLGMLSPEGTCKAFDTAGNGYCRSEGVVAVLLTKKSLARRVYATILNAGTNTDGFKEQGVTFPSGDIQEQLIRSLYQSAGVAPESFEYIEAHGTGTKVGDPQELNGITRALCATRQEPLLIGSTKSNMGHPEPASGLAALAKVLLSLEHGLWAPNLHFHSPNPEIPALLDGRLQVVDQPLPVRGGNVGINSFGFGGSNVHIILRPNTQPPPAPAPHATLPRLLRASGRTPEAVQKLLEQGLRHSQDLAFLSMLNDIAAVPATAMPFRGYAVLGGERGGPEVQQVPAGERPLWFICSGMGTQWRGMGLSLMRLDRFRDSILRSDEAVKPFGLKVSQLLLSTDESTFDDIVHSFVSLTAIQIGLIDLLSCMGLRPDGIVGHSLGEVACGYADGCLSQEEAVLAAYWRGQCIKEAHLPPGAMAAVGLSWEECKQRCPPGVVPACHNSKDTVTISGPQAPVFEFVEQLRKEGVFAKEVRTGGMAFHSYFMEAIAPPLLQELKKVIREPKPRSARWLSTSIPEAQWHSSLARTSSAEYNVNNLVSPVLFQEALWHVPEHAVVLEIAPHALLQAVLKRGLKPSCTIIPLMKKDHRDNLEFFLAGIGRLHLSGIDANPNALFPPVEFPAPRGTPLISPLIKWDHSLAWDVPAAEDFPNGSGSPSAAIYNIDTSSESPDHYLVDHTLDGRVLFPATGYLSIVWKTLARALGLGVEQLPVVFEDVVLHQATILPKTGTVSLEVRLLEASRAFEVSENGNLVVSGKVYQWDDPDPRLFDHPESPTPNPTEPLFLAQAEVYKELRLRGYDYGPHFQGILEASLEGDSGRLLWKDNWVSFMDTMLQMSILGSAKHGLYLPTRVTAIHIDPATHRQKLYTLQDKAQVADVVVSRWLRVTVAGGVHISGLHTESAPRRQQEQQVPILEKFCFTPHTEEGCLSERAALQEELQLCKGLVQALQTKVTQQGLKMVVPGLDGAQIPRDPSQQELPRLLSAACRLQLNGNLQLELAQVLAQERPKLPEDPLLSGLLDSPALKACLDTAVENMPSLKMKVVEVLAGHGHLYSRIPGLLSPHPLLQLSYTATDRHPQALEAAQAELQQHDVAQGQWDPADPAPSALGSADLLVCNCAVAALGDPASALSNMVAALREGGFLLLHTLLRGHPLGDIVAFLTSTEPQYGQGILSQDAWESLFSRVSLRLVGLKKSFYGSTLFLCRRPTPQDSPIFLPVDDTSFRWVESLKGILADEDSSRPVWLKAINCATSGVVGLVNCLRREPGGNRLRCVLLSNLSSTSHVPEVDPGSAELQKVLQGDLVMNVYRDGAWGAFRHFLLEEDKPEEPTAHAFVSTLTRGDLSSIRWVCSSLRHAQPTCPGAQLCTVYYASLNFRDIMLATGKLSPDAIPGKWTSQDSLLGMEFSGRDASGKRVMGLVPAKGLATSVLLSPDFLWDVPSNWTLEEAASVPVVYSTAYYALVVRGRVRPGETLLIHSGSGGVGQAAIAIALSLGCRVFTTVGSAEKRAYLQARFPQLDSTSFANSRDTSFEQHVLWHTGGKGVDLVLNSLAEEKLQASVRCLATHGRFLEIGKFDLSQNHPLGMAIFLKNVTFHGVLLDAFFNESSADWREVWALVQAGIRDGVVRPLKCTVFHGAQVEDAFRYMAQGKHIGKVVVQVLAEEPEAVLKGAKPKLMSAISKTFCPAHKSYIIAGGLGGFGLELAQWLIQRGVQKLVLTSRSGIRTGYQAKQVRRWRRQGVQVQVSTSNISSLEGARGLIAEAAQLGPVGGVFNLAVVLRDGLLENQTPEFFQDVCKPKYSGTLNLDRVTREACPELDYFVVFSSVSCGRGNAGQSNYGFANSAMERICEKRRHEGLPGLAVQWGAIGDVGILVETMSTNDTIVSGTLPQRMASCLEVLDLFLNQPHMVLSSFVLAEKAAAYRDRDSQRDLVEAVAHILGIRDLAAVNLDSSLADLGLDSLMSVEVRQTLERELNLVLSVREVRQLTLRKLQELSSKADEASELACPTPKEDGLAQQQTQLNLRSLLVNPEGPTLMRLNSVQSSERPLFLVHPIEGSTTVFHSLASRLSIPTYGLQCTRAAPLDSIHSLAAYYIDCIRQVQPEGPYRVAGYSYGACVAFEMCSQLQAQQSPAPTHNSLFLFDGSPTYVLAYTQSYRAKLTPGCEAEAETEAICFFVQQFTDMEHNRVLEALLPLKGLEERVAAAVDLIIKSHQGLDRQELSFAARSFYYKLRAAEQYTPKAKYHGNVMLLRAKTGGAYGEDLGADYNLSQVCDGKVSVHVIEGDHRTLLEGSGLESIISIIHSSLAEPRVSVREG

The test has as its target Fatty acid synthase (Homo sapiens) (UniProt P49327). Nature of the test: FAS thioesterase domain inhibitors, primary screen, biochemical, fluorescence intensity, uHTS (AID 602261).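 Note: 0% = DMSO with enzyme and 100% = substrate without enzyme.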 The conditions noted are these: recombinant FAS-TE, OMFH fluorogenic substrate, fluorescence endpoint; at 15 µM; stronger effect = higher value.
The inhibition is the drop in the measured response relative to a control, in per cent. In the case of `COc1ccc(NC(=O)CN2C(=O)CSc3ccc(S(=O)(=O)N4CCC(C)CC4)cc32)cc1`, the inhibition is 42.2% (inactive). Then `CC(C)(C)OC(=O)NCCCCCNC(=O)c1[nH]cnc1C(=O)Nc1nccs1`, with -15.7% (inactive); and `COc1ccc(NC(=O)/C(Cl)=C(/Cl)S(=O)Cc2ccc(C)cc2)cn1` (stereo not given), with 53.3% (active); and `Cc1c(C(=O)NC(C)C2CC3CCC2C3)cccc1[N+](=O)[O-]` (stereo not given), with 11.2% (inactive). Then `Cc1ccc(C2C(C#N)C(C#N)N3CCCN23)cc1` (stereo not given), with -18.8% (inactive); and `O=C(Cc1ccc(Cl)c(Cl)c1)Nc1ccc(SC(F)F)cc1`, with 66.1% (active). Then `O=C(NC1CCCC1)C1c2ccccc2OCC(=O)N1Cc1ccccc1` (stereo not given), with -7.8% (inactive).

Turning to `CC(C)Oc1ccc(CN2CCC2(C)C(=O)NCc2ccc(C(F)(F)F)cc2)cc1` (stereo not given), the inhibition is 34.4% (inactive). Then `CCOc1ccc2[nH]c(=S)sc2c1`, with -1.4% (inactive).

For `COc1ccc(NC(=O)CCn2ccnc2)c(OC)c1`, the inhibition was -2.6% (inactive).

In the case of `COc1ccc(SCc2noc(C(=O)NCC3CCCO3)c2C(=O)O)cc1` (stereo not given), the inhibition is -6.7% (inactive).

For `C/C(=N\Nc1ccc([N+](=O)[O-])cc1)c1ccc(-n2nncc2C(C)(C)C)cc1`, the inhibition is -16% (inactive). Then `O=S1(=O)C[C@@H](N2CCN(CCO)CC2)[C@H](COCc2ccccc2)N1`, with -9.7% (inactive); and `O=S(=O)(NCCCCCCNS(=O)(=O)c1c(F)cccc1F)c1ccc2c(c1)OCCO2`, with 3.8% (inactive); and `O=C(c1cccc(Cl)c1)N1CCN(Cc2ccccc2)CC1`, with -4.7% (inactive). Take `COc1ccc(-c2nnc(SC(C)C(=O)NC3CC3)o2)cc1` (stereo not given): the inhibition is -5.6% (inactive).

Take `CC1=CC(=C(C#N)c2nc3ccccc3s2)C=C(C)N1c1ccc(F)cc1F`: the inhibition is 59.2% (active). Then `CC[C@]12c3[nH]c4ccc(OC)cc4c3CCN1C(=O)C(CC(=O)NCc1ccco1)C[C@@H]2C(=O)N1CCN(C(=O)C2CC2)CC1` (stereo not given in full), with -7.3% (inactive); and `CNC(=O)c1[nH]cnc1C(=O)N[C@@H](CC(C)C)C(=O)OC(C)(C)C`, with -5.3% (inactive); and `CC(C)Oc1ccc(CCc2n[nH]c(=S)n2Cc2ccccc2)cc1`, with 19.3% (inactive). The figure for `Cc1ccc2c(c1)-c1c(ssc1=S)C(C)(C)N2C(=O)CN1C(=O)c2ccccc2C1=O` is 52.2% (active). For the compound `O=C(Nc1cccc(-n2cnnn2)c1)c1cccnc1`, the inhibition is -7.9% (inactive). With `O=[N+]([O-])c1c(NCCO)cc(Sc2nc3ccccc3s2)c2nonc12`, the inhibition was 83.1% (active). Then `Cn1c(=O)[nH]c(=O)c2c1nc(NCCCn1ccnc1)n2Cc1cccc(Br)c1`, with -2.6% (inactive); and `COc1ccccc1C(=O)NC(CCSC)C(=O)NNC(=O)c1ccccc1C` (stereo not given), with -1.2% (inactive); and `Cc1ccc(Cl)c(OCC(=O)NN2CCN(C)CC2)c1`, with -5.7% (inactive).

As for `CC1(C(=O)NS(=O)(=O)c2ccc(C#N)cc2)CCN1C(=O)c1ccc(C2CCCCC2)cc1` (stereo not given), the inhibition is 62.6% (active). Then `O=C(Cc1ccc([N+](=O)[O-])cc1)NCCc1ccc2c(c1)OCO2`, with 18.8% (inactive); and `Brc1ccccc1/C=N/Nc1nc2ccccc2o1`, with -4.3% (inactive); and `CCNc1c(NS(=O)(=O)c2ccc(C3CCCCC3)cc2)c(=O)oc2ccccc12`, with 5.3% (inactive).

With `CNC(=O)/C(=C\C=C\c1ccccc1)NC(=O)c1ccc([N+](=O)[O-])cc1`, the inhibition was 88.8% (active). The figure for `COc1ccc(S(=O)(=O)N2CCCCC2)cc1NC(=O)c1cc([N+](=O)[O-])ccc1N1CCOCC1` is 86.5% (active); for `O=C1[C@H]2[C@@H](c3ccc(C(F)(F)F)cc3)N[C@]3(CCCN(Cc4ccc(Cl)cc4)C3=O)[C@H]2C(=O)N1Cc1ccccc1` it is 41.2% (inactive). The figure for `Cc1cc(C(=O)OCC(=O)Nc2ccccc2Cl)c(C)o1` is 7.5% (inactive). Then `CCC(CC)COC(=O)C1=C(C)NC(=O)NC1c1ccc([N+](=O)[O-])cc1` (stereo not given), with 71.6% (active); and `CCC(C)N(C(=O)CSc1ncnc2c1cnn2-c1ccccc1)C1CCS(=O)(=O)C1` (stereo not given), with 22.1% (inactive). In the case of `O=C1CCC/C(=N\NC(=O)NC2CCCCC2)C1`, the inhibition is -1% (inactive).

Turning to `Cc1ccc(NC(=O)C(=O)NCC2CCN(C(=O)c3cccc([N+](=O)[O-])c3)CC2)cc1`, the inhibition is 0.8% (inactive). The figure for `O=C1OCCN1C(=O)[C@H]1[C@H](c2ccc(Cl)cc2)C(c2cccc(Cl)c2)=NN1c1ccc(Br)cc1` is 67.3% (active); for `O=C(N=C1SC2CS(=O)(=O)CC2N1c1ccccc1)c1ccccc1` (stereo not given) it is 8.4% (inactive); for `COc1ccc(CNC(=O)C2CC(c3ccc(C(F)(F)F)cc3)=NO2)cc1` (stereo not given) it is -1.7% (inactive).

Take `O=C(NC(Nc1nc2ccc([N+](=O)[O-])cc2s1)(C(F)(F)F)C(F)(F)F)c1ccccc1`: the inhibition was 10.8% (inactive). `CCOC(=O)c1nnn2c1nc(N1CCN(c3ccccc3)CC1)c1ccccc12`: the inhibition is 19.9% (inactive). For `Cn1c(=O)n(C)c2cc(NS(=O)(=O)c3ccc(F)cc3)ccc21`, the inhibition was -7.3% (inactive).

Take `CCOCCCN(C)C1CCN(C(=O)c2oc3ccccc3c2NC(=O)COc2cccc(C)c2)CC1`: the inhibition was 1.2% (inactive). Then `CC(C)C(=O)Nc1cccc(NC(=O)c2ccc([N+](=O)[O-])cc2Cl)c1`, with -13.2% (inactive).

On to `CCCN1CCN(C(=O)Cn2ncc3ccccc32)CC1`, for which the inhibition was -2.9% (inactive). The figure for `Cc1sc2nc(-c3ccccc3F)oc(=O)c2c1C` is 54.7% (active).

With `COCCCNCC(=O)Nc1sc(C)c(C)c1C(=O)OC`, the inhibition was -3.7% (inactive). The figure for `COc1ccc(C2CC(=O)n3c(nc4ccccc43)S2)cc1OC` (stereo not given) is -161% (inactive); for `O=C(COc1ccccc1F)NNC(=O)c1ccc(N2CCCCC2)c([N+](=O)[O-])c1` it is 4.2% (inactive). Then `C/C(=N\Nc1nc(N2CCOCC2)nc(N2CCOCC2)n1)c1ccc([N+](=O)[O-])cc1`, with 57.8% (active); and `CCc1nnc(NS(=O)(=O)c2ccc(NC(=O)c3cccc(OC(F)(F)C(F)F)c3)cc2)s1`, with 15.6% (inactive). Then `COc1ccc(-c2csc3ncnc(Oc4ccc5c(C)cc(=O)oc5c4)c23)cc1`, with -2.5% (inactive); and `CCOc1ccc(C(=O)NC2CCN(CC(=O)NCc3cccs3)CC2)cc1`, with -3.1% (inactive).
